From PubChem BioAssay
Activity calls are given as the source filed them. Unless noted, no stated cut-off is given here; in the data, active means inhibition above about 80%; inactive means the rest.

What was measured:
[1] = CRL2098 osteosarcoma cell growth inhibition, synergistic combos for chromothripsis tumors, BGB or cisplatin IC20 combos (AID 1671454); conditions: CRL2098 osteosarcoma cells, drug combinations, stronger effect = higher value;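 further: cells exposed for 96 h before readout; 0% = vehicle DMSO and 100% = killing by high DMSO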
[2] = HD-MB03 medulloblastoma cell growth inhibition, synergistic combos for chromothripsis tumors, BGB or cisplatin IC20 combos (AID 1671455; in the data active means inhibition above about 83%;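 further: 0% = vehicle DMSO and 100% = high DMSO as cytotoxic control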); conditions: HD-MB03 medulloblastoma cells, stronger effect = higher value
[3] = UWB1.289 ovarian carcinoma cell growth inhibition, synergistic combos for chromothripsis tumors, BGB or cisplatin combos (AID 1671456); conditions: UWB1.289 ovarian carcinoma cells, stronger effect = higher value;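 further: cells exposed to compound for four days; 0% = vehicle DMSO and 100% = killing by high DMSO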
[4] = LFS_MB_2R medulloblastoma cell growth inhibition, synergistic combos for chromothripsis tumors, cisplatin combos (AID 1671457); conditions: LFS_MB_2R medulloblastoma cells, stronger effect = higher value;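 further: cells exposed to compound for four days before readout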
[5] = MDA-MB-436 breast carcinoma cell growth inhibition, synergistic combos for chromothripsis tumors, BGB or cisplatin combos (AID 1671458; call rule not given here;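 further: cells exposed for 96 hours; 0% = vehicle DMSO and 100% = killing by high DMSO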); conditions: MDA-MB-436 breast carcinoma growth inhibition, drug combinations, stronger effect = higher value
[6] = UWB1.289_BRCA1 ovarian cancer growth, cell-based, BGB or cisplatin combinations (AID 1671459); conditions: UWB1.289 BRCA1 ovarian carcinoma, drug combinations, stronger effect = higher value
[7] = human astrocyte viability loss, single and combined drugs, cytotoxicity control for chromothriptic childhood tumor combination screen, cell-based, BGB or cisplatin IC20 combos (AID 1671460); conditions: Human astrocytes, drug combinations, stronger effect = higher value;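 further: cells exposed to compounds for 96 hours before viability readout; 0% = vehicle and 100% = killing control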
[8] = growth inhibition of BT084 medulloblastoma cells, cell-based, ICGC_MB145, cisplatin and BGB IC40 combos (AID 1671461); conditions: drug combinations, stronger effect = higher value;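 further: cells exposed to drugs for 96 hours; 0% = vehicle DMSO and 100% = high DMSO full killing control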
[9] = growth inhibition of RCMB18 medulloblastoma cells, cell-based, cisplatin and BGB IC40 combos (AID 1671462); conditions: stronger effect = higher value;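 further: cells exposed to compound for four days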
[10] = growth inhibition of CRL1545 osteosarcoma cells, cell-based, cisplatin and BGB IC20 combos (AID 1671464); conditions: stronger effect = higher value;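 further: cells exposed to compound for 96 hours before readout; 0% = vehicle DMSO and 100% = high DMSO killing control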
[11] = LFS_MB_P medulloblastoma growth inhibition, cell-based, chromothripsis tumors, cisplatin or BGB combos (AID 1671449); conditions: LFS_MB_P medulloblastoma cells;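 further: cells exposed for 96 hours; 0% = vehicle DMSO and 100% = killing by high DMSO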
[12] = HDN33 neuroblastoma growth inhibition, cell-based, chromothripsis tumors, cisplatin or BGB combos (AID 1671450); conditions: HDN33 neuroblastoma cells, stronger effect = higher value;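 further: cells exposed to compound for four days; 0% = vehicle DMSO and 100% = cell killing by high DMSO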
[13] = ICB984 medulloblastoma cell growth inhibition, synergistic combos for chromothripsis tumors, cisplatin or BGB combos (AID 1671451; call rule not given here;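 further: cells exposed for 96 hours before readout; 0% = vehicle DMSO and 100% = killing by high DMSO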); conditions: ICB984 medulloblastoma cells, drug combinations, stronger effect = higher value
[14] = LFS_MB_1R medulloblastoma cell growth inhibition, synergistic combos for chromothripsis tumors, cisplatin or BGB combos (AID 1671452); conditions: LFS_MB_1R medulloblastoma cells, stronger effect = higher value;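 further: cells exposed for 96 hours before readout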
[15] = HTB85 osteosarcoma cell growth inhibition, synergistic combos for chromothripsis tumors, BGB or cisplatin IC20 combos (AID 1671453); conditions: HTB85 osteosarcoma cells, drug combinations, stronger effect = higher value;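 further: cells exposed for 96 hours before readout; 0% = vehicle DMSO and 100% = high DMSO killing control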
[16] = measured here: combination with BGB at IC20, at 0.5 µM
[17] = measured here: combination with cisplatin at IC20, at 0.5 µM
[18] = measured here: combo with BGB at IC20, at 0.5 µM
[19] = measured here: combo with cisplatin at IC20, at 0.5 µM
[20] = measured here: inhibition with BGB combination, at 0.05 µM
[21] = measured here: inhibition with cisplatin combination, at 0.05 µM
[22] = measured here: combination with cisplatin, at 0.5 µM
[23] = measured here: combination with cisplatin, at 5 µM
[24] = measured here: BGB combination, at 0.5 µM
[25] = measured here: BGB combination, at 5 µM
[26] = measured here: cisplatin combination, at 0.5 µM
[27] = measured here: cisplatin combination, at 5 µM
[28] = BGB combination, concentration series, at 5 µM
[29] = cisplatin combination, concentration series, at 5 µM
[30] = measured here: combo with BGB IC20, at 0.5 µM
[31] = measured here: combo with cisplatin IC20, at 0.5 µM
[32] = cisplatin combination, at 0.5 µM
[33] = measured here: BGB IC40 combination 0.05 uM, at 0.05 µM
[34] = measured here: BGB IC40 combination, at 0.05 µM
[35] = measured here: with BGB IC20 combination, at 0.5 µM
[36] = measured here: with cisplatin IC20 combination, at 0.5 µM
[37] = measured here: combination with BGB IC40, at 0.05 µM

With `NC(=O)c1ncn(C2OC(CO)C(O)C2O)c1O` (stereo unspecified) the inhibition ([1]; at 0.5 µM) was -22.6% (inactive), the inhibition [1, 16] was -31.9% and the inhibition [1, 17] was -21.8%. For the same compound, the inhibition ([2]; at 0.5 µM) was -5.96% (inactive), the inhibition [2, 18] was -11.6% and the inhibition [2, 19] was 0.212%. The inhibition ([3]; at 0.5 µM) was 2.16% (inactive), the inhibition [3, 20] was -15.4% and the inhibition [3, 21] was -3.17%. For the same compound, the inhibition ([4]; at 0.5 µM) was -17.9% (inactive), the inhibition [4, 22] was -10.4% and the inhibition [4, 23] was -9.64%. For the same compound, the inhibition ([5]; at 0.5 µM) was -15.6% (inactive), the inhibition [5, 24] was -16% and the inhibition [5, 25] was -1.99%. For the same compound, the inhibition [5, 26] was -28.5%, the inhibition [5, 27] was -10.8% and the inhibition [6, 28] was 5.96%. The inhibition ([6]; at 0.5 µM) was 2.34% (inactive), the inhibition [6, 29] was 12.4% and the inhibition ([7]; at 0.5 µM) was -5.39% (inactive). For the same compound, the inhibition [7, 30] was -5.58%, the inhibition [7, 31] was -13.5% and the inhibition ([8]; at 0.5 µM) was -0.897% (inactive). For the same compound, the inhibition [8, 32] was 6.23%, the inhibition ([8]; cisplatin combination, at 5 µM) was -20.7% and the inhibition [8, 33] was 5.17%. For the same compound, the inhibition ([8]; single agent, at 5 µM) was -12.6%, the inhibition ([9]; at 0.5 µM) was -9.69% (inactive) and the inhibition ([9]; cisplatin combo, at 5 µM) was 0.143%. It also gave an inhibition [9, 34] of -17.2%, an inhibition [9, 22] of 9.55% and an inhibition ([9]; single agent, at 5 µM) of -31.2%. For the same compound, the inhibition ([10]; at 0.5 µM) was -13.2% (inactive), the inhibition [10, 35] was 2.45% and the inhibition [10, 36] was -21%. For the same compound, the inhibition ([10]; single agent, at 0.05 µM) was 13% and the inhibition ([10]; single agent, at 5 µM) was 22.2%.
In the case of `Cc1cn(C2CC(O)C(COP(=O)(O)OP(=O)(O)OP(=O)(O)O)O2)c(=O)[nH]c1=O` (stereo unspecified), the inhibition ([11]; at 0.5 µM, stronger effect = higher value) was -19.9% (inactive), the inhibition ([11]; measured here: combination with BGB IC20, at 0.005 µM) was -8.93% and the inhibition ([11]; measured here: combination with BGB IC40, at 0.005 µM) was 80.9%. For the same compound, the inhibition [11, 37] was 0.344%, the inhibition ([11]; measured here: combination with cisplatin, at 0.5 µM, stronger effect = higher value) was -42.6% and the inhibition ([11]; measured here: combination with cisplatin, at 5 µM, stronger effect = higher value) was -12.4%. The inhibition ([12]; BGB combo, at 5 µM) was -9.68%, the inhibition ([12]; at 0.5 µM) was 4.14% (inactive) and the inhibition ([12]; cisplatin combo, at 5 µM) was 0.577%. The inhibition [12, 35] was -1.96%, the inhibition [12, 36] was 7.93% and the inhibition ([12]; single agent, at 5 µM) was 1.73%. It also gave an inhibition ([13]; BGB IC20 combo, at 0.005 µM) of 10.7%, an inhibition ([13]; BGB IC40 combo, at 0.005 µM) of 17.3% and an inhibition ([13]; BGB IC40 combo, at 0.05 µM) of 24%. For the same compound, the inhibition ([13]; at 0.5 µM) was 8.18% (inactive), the inhibition ([13]; cisplatin combo, at 0.05 µM) was 20.3% and the inhibition ([13]; cisplatin combo, at 0.5 µM) was 3.65%. For the same compound, the inhibition ([13]; cisplatin combo, at 5 µM) was -24.4%, the inhibition ([13]; measured here: 5 uM single agent, at 5 µM) was 4.13% and the inhibition ([14]; at 0.5 µM) was 6.88% (inactive). It also gave an inhibition [14, 37] of -1.92%, an inhibition [14, 22] of 9.07% and an inhibition [14, 23] of 4.13%. The inhibition ([15]; at 0.5 µM) was 7.15% (inactive), the inhibition ([15]; measured here: with BGB IC20, at 0.5 µM) was 27.1% and the inhibition ([15]; measured here: with BGB IC20, at 5 µM) was 13.2%. It also gave an inhibition ([15]; measured here: with cisplatin IC20, at 0.5 µM) of -5.05%, an inhibition ([15]; measured here: with cisplatin IC20, at 5 µM) of 1.73% and an inhibition ([15]; single agent, at 5 µM) of 10.9%. The inhibition ([1]; at 0.5 µM) was 6.85% (inactive), the inhibition [1, 16] was -16.6% and the inhibition [1, 17] was 29.2%. For the same compound, the inhibition ([2]; at 0.5 µM) was 10.7% (inactive), the inhibition [2, 18] was 9.76% and the inhibition [2, 19] was 8%. For the same compound, the inhibition ([3]; at 0.5 µM) was 7.19% (inactive), the inhibition [3, 20] was 12.5% and the inhibition [3, 21] was -3.67%. For the same compound, the inhibition ([4]; at 0.5 µM) was 0.97% (inactive), the inhibition [4, 22] was 8.52% and the inhibition [4, 23] was 26.6%. For the same compound, the inhibition ([5]; at 0.5 µM) was 2% (inactive), the inhibition [5, 24] was -1.94% and the inhibition [5, 25] was 2.66%. The inhibition [5, 26] was -0.048%, the inhibition [5, 27] was 5.35% and the inhibition [6, 28] was 5.28%. For the same compound, the inhibition ([6]; at 0.5 µM) was 7.57% (inactive), the inhibition [6, 29] was 6.92% and the inhibition ([7]; at 0.5 µM) was 2.58% (inactive). For the same compound, the inhibition [7, 30] was -0.198%, the inhibition [7, 31] was 3.8% and the inhibition ([8]; at 0.5 µM) was 6.5% (inactive). It also gave an inhibition [8, 32] of 4.31%, an inhibition ([8]; cisplatin combination, at 5 µM) of -28.2% and an inhibition [8, 33] of 23.2%. For the same compound, the inhibition ([8]; single agent, at 5 µM) was 18.9%, the inhibition ([9]; at 0.5 µM) was -1.71% (inactive) and the inhibition ([9]; cisplatin combo, at 5 µM) was -2.93%. The inhibition [9, 34] was 18.6%, the inhibition [9, 22] was -28.7% and the inhibition ([9]; single agent, at 5 µM) was 2.51%. The inhibition ([10]; at 0.5 µM) was 12.4% (inactive), the inhibition [10, 35] was 17.1% and the inhibition [10, 36] was 8.61%. The inhibition ([10]; single agent, at 0.05 µM) was -33% and the inhibition ([10]; single agent, at 5 µM) was -18%.
